# Records with an inconclusive call do not appear. A call without a number means that no potency is given here. The source made the active and inactive calls. Unless noted, calls follow the shape of the dose curve; as a rule, active = well fitted curve in the direction sought with a large enough effect; inconclusive = small, poorly fitted or top-dose-only effect, or another doubt; inactive = no such curve, though single readings can be large; an effect the other way counts as inactive or inconclusive.
# Assays:
# [1] = qHTS assay for measurement of the activity of small molecule inhibitors on Zika virus induced Caspase-3 activity in human iPSC derived neural progenitor cells (hNPCs) (AID 1224857); also: nearly all actives have a fitted effect of over 65% in size
# Outline: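 Human iPSC-derived neural progenitor cells pretreated 1 hr with compounds, then infected with Zika virus (2 FFU/cell) for 6 hours at 37 C. Caspase-3/7 measured by Caspase-Glo luminescence; % inhibition calculated from induction scaled to uninfected (0%) and infected (100%) wells.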
# [2] = qHTS assay for measurement of the activity of small molecule inhibitors on Zika virus induced Caspase-3 activity in human astrocytoma cells (AID 1224859)
# Outline: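 SNB-19 astrocytoma cells, 250/well, pretreated 1 h with compounds, then Zika virus at 2 FFU/cell for 6 h at 37 C; Caspase-Glo 3/7 luminescence after 30 min; percent inhibition normalised to uninfected and infected controls.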
# [3] = qHTS assay to identify small molecule inhibitors of chordoma cells - UCH-2 (AID 1259356)
# [4] = P-glycoprotein substrates identified in KB-8-5-11 adenocarcinoma cell line, qHTS therapeutic library screen (AID 1346987); also: nearly all actives have a fitted effect of over 65% in size; also: potency is read from the fitted curve at half-maximal effect
# Outline: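 Human cervical adenocarcinoma KB-8-5-11 cells, selected in colchicine to over-express P-gp and assayed without it, were exposed for 72 h to titrated compounds. An ATP-based luminescent viability signal gave AC50.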
# [5] = NS1 protein of Zika virus - qHTS assay to identify small molecule inhibitors in human HEK 293 cells (AID 1347053); also: nearly all actives have a fitted effect of over 55% in size
# Outline: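 Read-out is a two-antibody TR-FRET for ZIKV NS1, normalized between uninfected cells and infected cells. Compound added 1 h before MR766 infection at MOI 0.5; human HEK 293 cells incubated 24 h, 37 C.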
# [6] = P-glycoprotein substrates identified in KB-3-1 adenocarcinoma cell line, qHTS therapeutic library screen (AID 1346986); conditions: KB-3-1 parental cells viability, CellTiter-Glo, 72 h; at 44.5 µM (top of the series); also: nearly all actives have a fitted effect of over 60% in size
# Outline: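 Using luminescence to quantify ATP, parental and P-gp-overexpressing KB cells were compared after 72 h compound titration. KB-8-5-11 was also run with the P-gp inhibitor tariquidar.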
# [7] = Natriuretic polypeptide receptor (hNpr1) antagonism - Pilot counterscreen GloSensor control cell line (AID 1347045; calls by dose curve)
# Outline: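 The SNP-driven cGMP luminescence signal (50 uM, 20 min, room temperature) was measured in GloSensor HEK293 control cells. Compounds were tested as a LOPAC titration series and preincubated for 30-50 min.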
Structure (SMILES),outcome [1],outcome [2],Potency [3],Potency [4],Potency [5],outcome [6],outcome [7]
Oc1cc(O)c2c(c1)O[C@H](c1ccc(O)c(O)c1)[C@H](O)C2,inactive,inactive,inactive,inactive,inactive,,
CC(C)COC(=O)c1ccc(N)cc1,inactive,inactive,inactive,inactive,,,
C=C1C[C@H]2[C@@H]3C=C(C)C4=CC(=O)CC[C@]4(C)[C@H]3CC[C@]2(C)[C@@]1(OC(C)=O)C(C)=O,inactive,inactive,inactive,14.6 µM (active),inactive,,
CN=C(NC#N)Nc1ccc(C2=NNC(=O)CC2C)cc1 (stereo unspecified),inactive,inactive,inactive,inactive,inactive,,
CCC(=O)c1c(O)cc(O)cc1O,inactive,inactive,inactive,inactive,inactive,,
C[C@H](O)C(=O)Nc1c(I)c(C(=O)NC(CO)CO)c(I)c(C(=O)NC(CO)CO)c1I,inactive,inactive,inactive,inactive,inactive,,
CCOC(=O)OC(C)OC1=C(C(=O)Nc2ccccn2)N(C)S(=O)(=O)c2ccccc21 (stereo unspecified),inactive,inactive,inactive,inactive,,,
CCCN1CCCC[C@H]1C(=O)Nc1c(C)cccc1C,inactive,inactive,inactive,inactive,inactive,,
CCCCCCCCCCCCCCCC[N+](C)(C)CCN(Cc1ccc(OC)cc1)c1ncccn1,inactive,inactive,inactive,inactive,,,
CC(=O)O[C@]1(C(C)=O)CC[C@H]2[C@@H]3C[C@H](C)C4=CC(=O)CC[C@]4(C)[C@H]3CC[C@@]21C,inactive,inactive,inactive,10.3 µM (active),inactive,inactive,
COC(=O)[C@@H]1CC2=CC(=O)CC[C@]2(C)[C@@]23O[C@@H]2C[C@@]2(C)[C@@H](CC[C@@]24CCC(=O)O4)[C@H]13,inactive,inactive,inactive,inactive,inactive,,
CCCC(=O)O[C@]1(C(=O)CO)CC[C@H]2[C@@H]3CCC4=CC(=O)CC[C@]4(C)[C@H]3[C@@H](O)C[C@@]21C,inactive,inactive,inactive,inactive,,,
CC[N+](CC)(CCNC(=O)C(=O)NCC[N+](CC)(CC)Cc1ccccc1Cl)Cc1ccccc1Cl,inactive,inactive,inactive,inactive,,,
CC(=O)[C@H]1CC[C@H]2[C@@H]3C[C@H](C)C4=CC(=O)CC[C@]4(C)[C@H]3[C@@H](O)C[C@]12C,inactive,inactive,inactive,6.99 µM (active),,,
CN(C)CCOc1ccccc1Cc1ccccc1,inactive,inactive,inactive,inactive,,,
CC(=O)OCC(=O)[C@@]1(O)[C@H](C)C[C@H]2[C@@H]3CCC4=CC(=O)C=C[C@]4(C)[C@@]3(F)[C@@H](O)C[C@@]21C,inactive,inactive,inactive,inactive,inactive,inactive,
CC(C)(C)CC(C)(C)c1ccc(O)c(Cc2ccc(Cl)cc2Cl)c1,inactive,inactive,inactive,23.1 µM (active),,,

Structure (SMILES),outcome [1],outcome [2],Potency [3],Potency [4],Potency [5],outcome [6],outcome [7]
Cc1cc(O)c(C(C)C)cc1Cl,inactive,inactive,inactive,inactive,inactive,,
C[C@H]1C[C@H]2[C@@H]3CCC4=CC(=O)C=C[C@]4(C)[C@@]3(Cl)[C@@H](O)C[C@]2(C)[C@@]1(O)C(=O)CO,inactive,inactive,inactive,inactive,,,
Cc1ncc(CSSCc2cnc(C)c(O)c2CO)c(CO)c1O,inactive,inactive,inactive,inactive,,,
CC(=O)OCC(=O)[C@@]12N=C(C)O[C@@H]1C[C@H]1[C@@H]3CCC4=CC(=O)C=C[C@]4(C)[C@H]3[C@@H](O)C[C@@]12C,inactive,inactive,inactive,inactive,inactive,,
CCOc1ccc2nc3cc(N)ccc3c(N)c2c1,inactive,inactive,inactive,inactive,inactive,,
C=CCc1ccc(O)c(OC)c1,inactive,inactive,inactive,inactive,inactive,,
Cc1c(N(C)CS(=O)(=O)O)c(=O)n(-c2ccccc2)n1C,inactive,inactive,inactive,inactive,inactive,,
O=C1OC2(c3ccc(O)cc3Oc3cc(O)ccc32)c2ccccc21,inactive,inactive,inactive,inactive,,,
CCOc1ccc(NC(=O)CC(C)O)cc1 (stereo unspecified),inactive,inactive,inactive,inactive,inactive,,
CNCCC=C1c2ccccc2CCc2ccccc21,inactive,inactive,inactive,20.6 µM (active),inactive,,
CCCC1O[C@@H]2C[C@H]3[C@@H]4CCC5=CC(=O)C=C[C@]5(C)[C@H]4[C@@H](O)C[C@]3(C)[C@]2(C(=O)CO)O1 (stereo partly specified),inactive,inactive,inactive,inactive,inactive,,inactive
Cc1c(C(C)C)c(=O)n(-c2ccccc2)n1C,inactive,inactive,inactive,inactive,,,
CC(=O)Oc1ccc(C(c2ccc(OC(C)=O)cc2)c2ccccn2)cc1,inactive,inactive,inactive,inactive,inactive,,
CCN(CC)C(=O)/C(C#N)=C/c1cc(O)c(O)c([N+](=O)[O-])c1,inactive,inactive,inactive,inactive,inactive,,
CC1(C)O[C@@H]2C[C@H]3[C@@H]4CCC5=CC(=O)CC[C@]5(C)[C@@]4(F)[C@@H](O)C[C@]3(C)[C@]2(C(=O)CCl)O1,inactive,inactive,inactive,inactive,inactive,,
COc1cc(/C=C/C(=O)O[C@H]2CC[C@]34C[C@]35CC[C@]3(C)[C@@H]([C@H](C)CCC=C(C)C)CC[C@@]3(C)[C@@H]5CC[C@H]4C2(C)C)ccc1O,inactive,inactive,inactive,inactive,inactive,,

# Source: PubChem BioAssay (NCATS)
